From PubChem
Sampled rows, rich in hits. Any-hit rate of the full collection: about 3.2%.
Sm TGR block: blocks Schistosoma mansoni thioredoxin glutathione reductase; actives 3% (n = 360,000); Potency, µM (titrated, usually from 114 µM), for inactives: top-dose activity change, negative = inhibition, usual class: inhibitors; AID 485364; Q962Y6; purified TGR, DTNB reduction, TNB absorbance 405 nm; further: nearly all actives have a fitted effect of over 60% in size
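Kinetic colorimetric format: TGR-catalysed, NADPH-driven DTNB reduction monitored via TNB absorbance. Enzyme dispensed at 20 nM; compound exposure 15 min at room temperature before reaction start.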
AMA1-RON2 inh: inhibitors of Plasmodium falciparum AMA1-RON2 interaction | AlphaScreen AMA1-biotinylated RON2 peptide binding | actives 0.2% (n = 360,000) | Potency, µM (highest dose often 58.2 µM), inactives show at the top dose activity change, negative = inhibition, usual class: inhibitors;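 further: 0% = vehicle wells and -100% = peptide control; nearly all actives have a fitted effect of over 45% in size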
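AMA1 (3D7) with his tag at 25 nM final met compounds first, then biotinylated RON2 peptide at 25 nM; detection used donor plus acceptor beads, 10 µg/mL apiece, read by AlphaScreen after 30 min at room temperature.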
AmpC inh detg: inhibitors of E. coli AmpC beta-lactamase with detergent; P00811; AmpC hydrolysis of nitrocefin, absorbance 480 nm, 0.01% Triton; Potency, µM (highest dose often 114 µM), inactives show at the top dose activity change, negative = inhibition, usual class: inhibitors; actives 0.041% (n = 370,000); AID 485294;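 further: 0% = no-compound wells and -100% = no-enzyme wells; nearly all actives have a fitted effect of over 25% in size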
Target sequence (P00811 whole entry, looked up): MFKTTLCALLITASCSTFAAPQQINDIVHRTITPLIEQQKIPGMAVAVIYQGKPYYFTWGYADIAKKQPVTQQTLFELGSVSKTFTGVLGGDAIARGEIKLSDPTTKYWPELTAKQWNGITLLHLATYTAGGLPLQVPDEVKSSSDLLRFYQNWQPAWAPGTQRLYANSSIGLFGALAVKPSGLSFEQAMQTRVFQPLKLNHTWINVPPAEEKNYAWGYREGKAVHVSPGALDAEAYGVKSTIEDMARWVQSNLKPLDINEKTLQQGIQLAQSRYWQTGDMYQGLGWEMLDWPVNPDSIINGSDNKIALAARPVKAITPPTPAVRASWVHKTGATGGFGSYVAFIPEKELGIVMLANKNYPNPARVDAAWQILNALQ
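20 mM phosphate pH 7.0 + 0.01% (detergent screen) or 0.0001% Triton X-100; 5.3 nM AmpC reagent; cpd preinc 15 min RT; nitrocefin (800 uM stock) to start; A480 q20 s × 4 min; Activity was normalised to no-enzyme and no-compound control wells.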
AmpC inh no detg: inhibitors of E. coli AmpC beta-lactamase without detergent; P00811; AmpC nitrocefin hydrolysis, absorbance 480 nm, 0.0001% Triton; Potency, µM (doses to about 57.1 µM), inactives show at the highest dose activity change, negative = inhibition, actives largely listed as inhibitors; actives 0.52% (n = 330,000); AID 485341;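 further: plate controls were no compound for no effect and no enzyme for full effect; nearly all actives have a fitted effect of over 20% in size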
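AmpC (5.3 nM in the dispensed reagent) in 20 mM phosphate pH 7.0 with 0.01% (detergent screen) or 0.0001% Triton X-100 was preincubated with compounds for 15 min at room temperature. Nitrocefin was then added from an 800 uM solution, and hydrolysis was followed at 480 nm.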
RE007 growth inh: less growth of the S. pombe RE007 Vpr strain; S. pombe RE007 Vpr strain, BacTiter-Glo ATP luminescence, 24 h; Potency, µM (top dose mostly 92.2 µM), for the others: at the top dose activity change, negative = less growth, hits mostly inhibitors; actives 0.21% (n = 360,000); active means well fitted falling curve with a large enough effect; inconclusive means small, poorly fitted or top-dose-only effect; inactive means no such curve, though single readings can be large or run the other way; further: nearly all actives have a fitted effect of over 50% in size
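Fission yeast RE007 carrying one integrated HIV-1 vpr copy, seeded at OD 0.01 in PMG+AL medium with 23 nL pinned compound. Grown 24 h at 30 degrees; viability read by BacTiter-Glo luminescence after 5 min.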
The depositor's hits bear a star; u = inconclusive; x = no result shown. Unless noted, the call rests on the fitted dose curve; in most records, active means well fitted curve in the direction sought with a large enough effect; inconclusive means small, poorly fitted or top-dose-only effect, or another doubt; inactive means no such curve, though single readings can be large; an effect the other way counts as inactive or inconclusive. Unless noted, on the % scale 0 is the no-effect control and ±100 the full control effect; potency means the concentration at half of the fitted maximal effect.

SMILES | Sm TGR block | AMA1-RON2 inh | AmpC inh detg | AmpC inh no detg | RE007 growth inh
CC(=O)Oc1ccc(C(=O)[C@H]2[C@H]3C(=O)N(c4ccc5ccccc5c4)C(=O)[C@H]3[C@@H]3C=CC=NN32)cc1 | -1% | -13% | -8% | 8% | 7%
Cc1ccc(S(=O)(=O)/N=C2\C(=O)c3ccccc3C([O-])=C2n2cc[n+](CCC(C)C)c2)cc1 | -18% | 0% | 6% | -12% | -10%
C/C(=N\Nc1ccc(S(N)(=O)=O)cc1[N+](=O)[O-])c1ccco1 | 40µM* | 3% | u | -39% | 4%
COc1cc(C2C3=C(CCCC3=O)Nc3ccc4ncccc4c32)ccc1O (centres undefined) | -8% | -6% | -1% | -33% | -15%
Cc1ccc(NC(=S)NC(=O)C2CCC2)cc1C | u | 19% | u | -27% | -28%
COc1ccc(CNC(=O)Cc2c(C)c3c(cc(C)c4c(C)c(C)oc43)oc2=O)cc1OC | -1% | x | 22% | x | x
Cc1ccc(CNC(=O)c2cc(C)nc3c2c(C)nn3-c2ccc(C)cc2)cc1 | 12% | x | 18% | x | x
Cc1sc2nc(CN3CCCC3)nc(Cl)c2c1C | 7.1µM* | 1% | u | -40% | 0%
CCOc1ccc(-c2cc(NC(=O)c3ccc(C)cc3)c(C(=O)OC)s2)cc1 | 2% | x | 22% | x | x
O=C1CC(N2CCOCC2)C(=O)N1CCN1C(=O)CC(N2CCOCC2)C1=O (centres undefined) | -24% | 21% | -11% | -8% | -7%
CCCc1nnc(NC(=O)Cc2coc3ccc(C)cc23)s1 | 4% | x | 4% | x | x
COc1ccc(-c2cc(OC(=O)c3ccc(Cl)cc3)c3c(C)oc(C)c3c(=O)c2)cc1 | 40µM* | x | -2% | x | x
O=C(NC(=S)Nc1ccc(F)cc1)c1ccc2c(c1)OCCO2 | 11µM* | 51% | u | -26% | -9%
Cn1c(CNC(=O)CSc2nc(-c3ccccc3F)nc3cc(=O)[nH]n23)nc2ccccc21 | u | x | 2% | x | x
COC(=O)c1cccc(C#CC(NP(=O)(c2ccccc2)c2ccccc2)c2ccccc2)c1 (centres undefined) | 11µM* | -24% | -1% | 0% | -13%
NC(=S)NNc1c(F)c(F)c(F)c(F)c1F | 40µM* | 43% | -20% | -31% | u
CCCOc1cccc(C2c3c(oc4ccc(F)cc4c3=O)C(=O)N2CCCN2CCOCC2)c1 (centres undefined) | 2% | x | 20% | x | x
Cc1ccoc1C(=O)NCCCNC(=O)c1occc1C | 45µM* | 16% | -14% | 26% | 1%
COC(CN(C)C(=O)c1ccc(CS(=O)(=O)c2ccccc2C)o1)OC | 50µM* | -3% | 4% | -4% | 18%
COc1ccccc1CNC(=O)c1ccc(CSc2nc3ccncc3n2Cc2ccccc2C)cc1 | 2% | x | 20% | x | x
CCOC(=O)c1cc(S(=O)(=O)Nc2ccc(OC)cc2OC)cn1C | 56µM* | 0% | 2% | 0% | 10%
O=C(C1=C[C@@H](c2csc3ccccc23)C[C@@H](OCc2ccc(CO)cc2)O1)N1CCN(Cc2ccccc2)CC1 | 35µM* | -27% | 8% | 77% | -3%
COc1cc(C=NN2CCCCC2)cc(OC)c1OC | x | -9% | x | x | -17%
COc1ccc(C2(C(=O)NCc3ccco3)CCCC2)cc1OC | 45µM* | 15% | -4% | -15% | 0%
CCOC(=O)c1sc(N2C(=O)C(O)=C(C(=O)c3ccco3)C2c2ccco2)nc1C (centres undefined) | 25µM* | 21% | 4% | -25% | -11%
SMILES | Sm TGR block | AMA1-RON2 inh | AmpC inh detg | AmpC inh no detg | RE007 growth inh
CC(=O)CCc1oc2ccc(C)cc2c1-c1ccc(C)o1 | 25µM* | -25% | -5% | 2% | -23%
COc1ccc(N(CC(=O)Nc2cccc(Cl)c2C)S(=O)(=O)c2c(C)nn(C)c2C)cc1 | 4% | x | 5% | x | x
COc1ccccc1CNC(=O)Cc1ccc(Br)cc1 | 16% | -5% | 12% | -34% | 18%
COc1cccc(C(=O)C(C#N)=C(SC)SC)c1 | 13µM* | -2% | 7% | -21% | -8%
CCCCSc1nc2c(cnn2-c2ccc(F)cc2)c(=O)[nH]1 | -1% | -7% | u | 40µM* | -17%
CS(=O)(=O)c1ncc(Cl)c(C(=O)Nc2ccc3ccccc3c2)n1 | x | -15% | -3% | -25% | -1%
S=c1[nH]nc(-c2cc(-c3ccco3)[nH]n2)n1-c1cccc2ccccc12 | 11µM* | -6% | -13% | 18µM* | -5%
